Reference: the supplement of paper PMC11402862

Test system: PPARalpha LBD (GAL4 fusion)
Experiment: luciferase reporter transactivation, fold of solvent control; higher = stronger receptor activation
Settings: HEK293T, exposure time: 24 h
Protocol: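 HEK293T cells were transiently transfected with a GAL4-DBD fused to the ligand-binding domain of a human nuclear receptor (PPARα, PPARγ, PPARδ, FXR, LXRα, PXR, RARα or CAR), the GAL4-(UAS)5-TK firefly luciferase reporter and a Renilla luciferase normalisation plasmid. Cells were exposed to compound for 24 h in 0.5% DMSO. Firefly/Renilla luciferase was expressed as fold of the solvent control (=1). Values are the mean of 2-3 biological replicates; receptor agonists were used as positive controls.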

## O=S(=O)(O)CCC(F)(F)C(F)(F)C(F)(F)C(F)(F)C(F)(F)C(F)(F)C(F)(F)C(F)(F)F [8:2 fluorotelomer sulfonic acid]
concentration: 1 µM
  luciferase reporter transactivation: 1.07
concentration: 5 µM
  luciferase reporter transactivation: 1.09
concentration: 10 µM
  luciferase reporter transactivation: 1.18
concentration: 25 µM
  luciferase reporter transactivation: 1.29
concentration: 50 µM
  luciferase reporter transactivation: 1.33
concentration: 100 µM
  luciferase reporter transactivation: 1.97
concentration: 250 µM
  luciferase reporter transactivation: 1.6
concentration: 500 µM
  luciferase reporter transactivation: 1.31

## OCCC(F)(F)C(F)(F)C(F)(F)C(F)(F)C(F)(F)C(F)(F)F [6:2 fluorotelomer alcohol]
concentration: 1 µM
  luciferase reporter transactivation: 0.709
concentration: 5 µM
  luciferase reporter transactivation: 0.741
concentration: 10 µM
  luciferase reporter transactivation: 0.818
concentration: 25 µM
  luciferase reporter transactivation: 0.925
concentration: 50 µM
  luciferase reporter transactivation: 0.748
concentration: 100 µM
  luciferase reporter transactivation: 0.765
concentration: 250 µM
  luciferase reporter transactivation: 0.656
concentration: 500 µM
  luciferase reporter transactivation: 0.825

## O=S(=O)(O)CCC(F)(F)C(F)(F)C(F)(F)C(F)(F)C(F)(F)C(F)(F)F [6:2 fluorotelomer sulfonic acid]
concentration: 1 µM
  luciferase reporter transactivation: 1.06
concentration: 5 µM
  luciferase reporter transactivation: 0.983
concentration: 10 µM
  luciferase reporter transactivation: 1.08
concentration: 25 µM
  luciferase reporter transactivation: 1.08
concentration: 50 µM
  luciferase reporter transactivation: 1.13
concentration: 100 µM
  luciferase reporter transactivation: 1.78

## O=C(O)C(F)(F)C(F)(F)C(F)(F)C(F)(F)F [perfluoropentanoic acid]
concentration: 1 µM
  luciferase reporter transactivation: 1.14
concentration: 5 µM
  luciferase reporter transactivation: 1.05
concentration: 10 µM
  luciferase reporter transactivation: 1.12
concentration: 25 µM
  luciferase reporter transactivation: 1.18
concentration: 50 µM
  luciferase reporter transactivation: 1.15
concentration: 100 µM
  luciferase reporter transactivation: 1.31
concentration: 250 µM
  luciferase reporter transactivation: 1.35
concentration: 500 µM
  luciferase reporter transactivation: 1.58

## CC(C)(Sc1ccc(CCN(CCCCC2CCCCC2)C(=O)NC2CCCCC2)cc1)C(=O)O
concentration: 1 µM
  luciferase reporter transactivation: 46
